Activity calls are given as the source filed them.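 The calls were made as follows: active = inhibition of the USP46/UAF1 deubiquitinase of at least 60% at 114 µM in the gel test; inconclusive = inhibition from 30% up to under 60%; inactive = inhibition below 30%.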
What follows are compounds tested against Ubiquitin carboxyl-terminal hydrolase 46 (Homo sapiens) + WD repeat-containing protein 48 (Homo sapiens) (UniProt P62068+Q8TAF3) (assay: Inhibitors of USP1/UAF1: SAR in USP46/UAF1 diubiquitin SDS-PAGE gel assay). Settings: USP46/UAF1 K63 diubiquitin cleavage; series mostly up to 114 µM; inhibition: at the top concentration.
Sequence of Ubiquitin carboxyl-terminal hydrolase 46 (Homo sapiens) + WD repeat-containing protein 48 (Homo sapiens) (P62068 whole entry, looked up): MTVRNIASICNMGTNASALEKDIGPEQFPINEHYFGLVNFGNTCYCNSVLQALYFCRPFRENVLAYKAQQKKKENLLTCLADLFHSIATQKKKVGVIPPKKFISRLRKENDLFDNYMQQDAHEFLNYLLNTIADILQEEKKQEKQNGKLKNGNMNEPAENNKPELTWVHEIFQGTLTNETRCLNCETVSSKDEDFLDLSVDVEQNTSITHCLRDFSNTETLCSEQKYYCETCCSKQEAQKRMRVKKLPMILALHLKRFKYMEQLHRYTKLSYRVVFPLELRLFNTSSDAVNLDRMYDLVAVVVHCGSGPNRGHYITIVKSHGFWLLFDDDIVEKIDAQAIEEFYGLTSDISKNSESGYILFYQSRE
Sequence of Ubiquitin carboxyl-terminal hydrolase 46 (Homo sapiens) + WD repeat-containing protein 48 (Homo sapiens) (Q8TAF3 whole entry, looked up): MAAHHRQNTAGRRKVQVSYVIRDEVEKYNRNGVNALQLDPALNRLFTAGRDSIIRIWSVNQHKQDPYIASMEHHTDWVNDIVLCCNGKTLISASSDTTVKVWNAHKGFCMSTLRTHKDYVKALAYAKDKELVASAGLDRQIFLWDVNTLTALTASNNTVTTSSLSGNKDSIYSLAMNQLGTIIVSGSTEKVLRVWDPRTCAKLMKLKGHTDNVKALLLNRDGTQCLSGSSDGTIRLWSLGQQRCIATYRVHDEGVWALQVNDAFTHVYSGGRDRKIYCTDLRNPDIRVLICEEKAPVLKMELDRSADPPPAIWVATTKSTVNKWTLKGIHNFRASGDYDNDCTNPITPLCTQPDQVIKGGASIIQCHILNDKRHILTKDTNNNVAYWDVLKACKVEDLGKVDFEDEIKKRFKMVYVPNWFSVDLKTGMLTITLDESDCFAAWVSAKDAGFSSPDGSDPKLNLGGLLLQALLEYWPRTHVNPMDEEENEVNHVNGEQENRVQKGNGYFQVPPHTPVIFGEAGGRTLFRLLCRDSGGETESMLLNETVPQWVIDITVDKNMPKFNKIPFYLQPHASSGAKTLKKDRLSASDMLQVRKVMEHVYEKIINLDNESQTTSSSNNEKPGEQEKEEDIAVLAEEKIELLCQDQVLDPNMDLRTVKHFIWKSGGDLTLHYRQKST
Text: Deubiquitinating enzymes (DUBs) are a class of enzymes that can cleave isopeptide bond formed between the C-terminal carboxylate of ubiquitin and a lysine side-chain amino group on the target protein. Among them, ubiquitin specific proteases (USPs) constitute the largest DUB family. Human USPs are emerging as promising targets for pharmacological intervention because of their connection to a number of human diseases, including prostate, colon and breast cancer (1, 2), pediatric acute lymphoblastic leukemia (3), and familial cylindromatosis (4). The advantage of inhibiting USPs lies in the potential specificity of therapeutic intervention that can lead to better efficacy and reduce nonspecific side effects. In a collaboration between the University of Delaware and the NIH Chemical Genomics Center, a high-throughput screen assay was developed to screen for USP1/UAF1 inhibitors (5). […]
The inhibition assay contains 100 nM USP46/UAF1, 2 microM K63 linked diubiquitin, and inhibitors at varied concentrations (0.08 microM - 114 microM). […] The intensity of the individual diubiquitin and monoubiquitin band was quantified using Quantity One 4.3.1 (Biorad, Hercules, CA). The percentage of the conversion was determined and used to calculate the reaction rate. […]

Row | SMILES | inhibition
1 | Cc1cnc(-c2ccccc2C(C)C)nc1NCc1ccc(-n2ccnn2)cc1 | 9% (inactive)
